Data on 37 molecules can be found in the supplement of paper PMC13380429.

Experiment [1] concerns Vero E6 infected with SARS-CoV-2. In words: morphology score (similarity to uninfected cells); higher = more like uninfected cells. To be noted: 24 h.
Experiment [2] shares this test system. In words: SARS-CoV-2 infection rate relative to infected DMSO; higher = more infection, active = 60 or less. To be noted: 24 h.

As for `Cc1cc(C(=CNc2ccc(Cl)cc2)C(=O)Nc2ccc(Cl)cc2)on1` (10 µM), the morphology score in experiment [1] was 0.005. For the same molecule, in experiment [2], the SARS-CoV-2 infection rate is 103% (inactive).
Molecule `CCN1C(=O)CNc2ncc(-c3ccc(-c4nc[nH]n4)nc3C)nc21` (10 µM) came in with a morphology score in experiment [1] of -0.0465. The SARS-CoV-2 infection rate in experiment [2] was 96.5% (inactive).
Turning to `[N-]=[N+]=N[C@]1(CO)O[C@@H](n2ccc(N)nc2=O)[C@H](O)[C@@H]1O` (10 µM), the morphology score in experiment [1] was 0.0194. The SARS-CoV-2 infection rate in experiment [2] was 109% (inactive).
In the case of `Cc1ccc(C(=O)Nc2cccc(C(F)(F)F)c2)cc1Nc1nc(-c2cccnc2)nc2c1cnn2C` (10 µM), the morphology score in experiment [1] was -0.0613. For the same molecule, the SARS-CoV-2 infection rate in experiment [2] was 74% (inactive).
For `COC(=O)[C@H](CC(C)C)NC(=O)[C@@H](N)CC(C)C` [leucylleucine-methyl-ester] (10 µM) the same measures were 0.113 and 99.5% (inactive).
For `O=C1CCCC(=O)C1C(=O)c1ccc(C(F)(F)F)cc1[N+](=O)[O-]` [nitisinone] (10 µM) the same measures were 0.0537 and 110% (inactive).
Take `Nc1nccs1` [aminothiazole] (10 µM): in experiment [1], the morphology score was found to be 0.0165. Also, the SARS-CoV-2 infection rate in experiment [2] is 104% (inactive).
For `O=C1C2CCN(CC2)C1(CO)CO` (10 µM) the same measures were 0.273 and 83.5% (inactive).
For `O=Nc1ccc(O)c2ncccc12` (10 µM) the same measures were -0.131 and 108% (inactive).
For `C[N+](C)(C)CCOC(N)=O` [carbachol] (10 µM) the same measures were -0.148 and 101% (inactive).
In experiment [1], `c1cc(-c2cnn3cc(-c4ccc(OCCN5CCCCC5)cc4)cnc23)ccn1` [dorsomorphin] (0.833333 µM) yielded a morphology score of 0.321. The SARS-CoV-2 infection rate in experiment [2] is 96.5% (inactive).
For `CCOCOC[C@H](C[C@H](C)C(=O)NO)NC(=O)c1ccc(Oc2ccccc2)cc1` (10 µM) the same measures were 0.131 and 98.5% (inactive).
`CC1(C)O[C@@H]2C[C@H]3[C@@H]4CCC5=CC(=O)CC[C@]5(C)[C@@]4(F)[C@@H](O)C[C@]3(C)[C@]2(C(=O)CCl)O1` [halcinonide] (10 µM): the morphology score in experiment [1] came to 0.157. The SARS-CoV-2 infection rate in experiment [2] is 106% (inactive).
For `COc1ccc(-c2nc(N3CCOCC3)c3sc(CN(C)c4ncc(C(=O)NO)cn4)cc3n2)cn1` (10 µM) the same measures were -0.449 and 116% (inactive).
For `Cc1cc(CN2CCN(c3c(Br)cnc4nc(-c5ccc(N6CCN(C)CC6)cc5)[nH]c34)CC2)no1` (10 µM), the morphology score in experiment [1] was 0.247. The SARS-CoV-2 infection rate in experiment [2] was 116% (inactive).
For `NC(=O)[C@H]1CCS[C@@H]2C[C@]3(CCCN3C(=O)Cc3ccc(NC(=O)COc4ccc(Cl)cc4Cl)cc3)C(=O)N12` (10 µM) the same measures were -0.263 and 111% (inactive).
In experiment [1], `N=C(N)Nc1ccc(C(=O)Oc2ccc3cc(C(=N)N)ccc3c2)cc1` [nafamostat] (10 µM) came in with a morphology score of 0.172. The SARS-CoV-2 infection rate in experiment [2] is 108% (inactive).
Regarding `COc1nccc(-c2c(-c3ccc(F)cc3)ncn2[C@H]2CC[C@H](O)CC2)n1` (10 µM), the morphology score in experiment [1] turned out to be 0.396. Moreover, the SARS-CoV-2 infection rate in experiment [2] is 85% (inactive).
For `CNC[C@H](O)c1ccc(O)c(O)c1` [epinephrine] (10 µM) the same measures were 0.0378 and 104% (inactive).
For `Cc1c(Cl)cccc1S(=O)(=O)Nc1nc(CC(=O)N2CCN(C)CC2)cs1` (10 µM) the same measures were -0.053 and 110% (inactive).
As to `CC(=O)[C@H]1CC[C@H]2[C@@H]3CCC4=CC(=O)CC[C@]4(C)[C@H]3CC[C@]12C` [progesterone] (10 µM), in experiment [1], the morphology score is 0.206. In addition, in experiment [2], the SARS-CoV-2 infection rate is 96% (inactive).
The molecule `CN1CCCC(CN2c3ccccc3Sc3ccccc32)C1` (centres undefined) [mepazine] (10 µM) returned a morphology score in experiment [1] of 0.538. The SARS-CoV-2 infection rate in experiment [2] was 60.5% (inactive).
In experiment [1], `CCCCCCCCCCCC(=O)N(CCO)CCO` [lauric-diethanolamide] (10 µM) had a morphology score of -0.121. For the same molecule, the SARS-CoV-2 infection rate in experiment [2] was 108% (inactive).
For `CO/N=C(\C(=O)N[C@@H]1C(=O)N2C(C(=O)[O-])=C(C[N+]3(C)CCCC3)CS[C@H]12)c1csc(N)n1` [cefepime] (10 µM) the same measures were 0.0622 and 114% (inactive).
On to `O=C(O)Cc1ccc2c(c1)C(=O)c1ccccc1CO2` [isoxepac] (10 µM), for which the morphology score in experiment [1] was found to be 0.152. In addition, in experiment [2], the SARS-CoV-2 infection rate was 103% (inactive).
For `CCOP(=S)(OCC)Oc1cc(C)nc(C(C)C)n1` [dimpylate] (10 µM) the same measures were -0.0379 and 116% (inactive).
`O=C(O)c1ccc(N2N=C(Cc3ccccc3)/C(=C\c3ccc(-c4ccccc4F)o3)C2=O)cc1` (10 µM) had a morphology score in experiment [1] of -0.0825. Also, the SARS-CoV-2 infection rate in experiment [2] was 115% (inactive).
For `CC(C)(C)C(=O)OCOC(=O)[C@@H]1N2C(=O)[C@@H](NC(=O)[C@H](N)c3ccccc3)[C@H]2SC1(C)C` [pivampicillin] (10 µM) the same measures were 0.0461 and 106% (inactive).
Turning to `CCN1CCN(C(=O)N[C@@H](C(=O)N[C@@H]2C(=O)N3C(C(=O)O)=C(CSc4nnnn4C)CS[C@H]23)c2ccc(O)cc2)C(=O)C1=O` [cefoperazone] (10 µM), in experiment [1], the morphology score was 0.206. The SARS-CoV-2 infection rate in experiment [2] is 104% (inactive).
For `CC(=O)[C@H]1CC[C@H]2[C@@H]3CC=C4C[C@@H](O)CC[C@]4(C)[C@H]3CC[C@]12C` [pregnenolone] (10 µM) the same measures were -0.283 and 112% (inactive).
As to `CC[C@H]1OC(=O)[C@@](C)(F)C(=O)[C@H](C)[C@@H](O[C@@H]2O[C@H](C)C[C@H](N(C)C)[C@H]2O)[C@](C)(OC)C[C@@H](C)C(=O)[C@H](C)[C@H]2N(CCCCn3cc(-c4cccc(N)c4)nn3)C(=O)O[C@]12C` [solithromycin] (10 µM), the morphology score in experiment [1] was 0.351. Besides, the SARS-CoV-2 infection rate in experiment [2] was 104% (inactive).
For `Cc1ccc(NC(=O)c2ccc(CN3CCN(C)CC3)cc2)cc1Nc1nc(-c2cccnc2)cs1` [masitinib] (10 µM) the same measures were 0.757 and 43% (active).
For `CCC(C)(C)C(=O)O[C@H]1C[C@@H](C)C=C2C=C[C@H](C)[C@H](CC[C@@H]3C[C@@H](O)CC(=O)O3)[C@H]21` [simvastatin] (0.833333 µM) the same measures were -0.0774 and 26.5% (active).
For `c1cc2c(c(N3CCNCC3)c1)OCCO2` [eltoprazine] (10 µM) the same measures were 0.0367 and 94.5% (inactive).
`C[C@H](CSC(=O)c1ccccc1)C(=O)N1C[C@@H](Sc2ccccc2)C[C@H]1C(=O)O` [zofenopril-calcium] (10 µM) returned a morphology score in experiment [1] of 0.0896. Moreover, the SARS-CoV-2 infection rate in experiment [2] was 104% (inactive).
Turning to `N[C@@H](C(=O)O)[C@@H](OCc1ccccc1)C(=O)O.N[C@H](C(=O)O)[C@H](OCc1ccccc1)C(=O)O` (10 µM), in experiment [1], the morphology score is 0.0333. Besides, the SARS-CoV-2 infection rate in experiment [2] is 106% (inactive).
For `C#C[C@]1(O)CC[C@H]2[C@@H]3CCc4cc(O)ccc4[C@H]3CC[C@@]21C` (10 µM) the same measures were 0.128 and 102% (inactive).
